SNCA expr inhib: SNCA gene expression inhibition | HEK-293 SNCA-luciferase knock-in, luminescence, 24 h | Potency, µM (titrated, usually from 57.2 µM), most hits filed as inhibitors | 140,000 compounds, 0.17% hits; further: nearly all actives have a fitted effect of over 45% in size
GPT2 inh: blocks human glutamate pyruvate transaminase 2; Q8TD30; Potency, µM (titrated, usually from 57.7 µM), usual class: inhibitors; 100,000 compounds, 0.25% hits; Recombinant GPT2, coupled pyruvate oxidase/HRP Amplex Red fluorescence; further: nearly all actives have a fitted effect of over 60% in size
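Fluorescence read-out: pyruvate from GPT2 turnover coupled to pyruvate oxidase, HRP and Amplex Red (0.2mM ThPP, 0.2U/mL PO and HRP, 50uM Amplex final). Substrates 250uM a-KG, 2mM L-alanine; enzyme 10ng/uL; 30 min RT.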
HEK293 viab: cell viability loss counter-screen | HEK-293-SNCA-luc viability, GF-AFC fluorescence, 24 h | Potency, µM (highest dose often 57.1 µM), hits mostly cytotoxic | 150,000 compounds, 0.12% hits | AID 1671193; further: nearly all actives have a fitted effect of over 30% in size
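HEK-293-SNCA-luc cells (1500/well) plated 24 h, then exposed 24 h to a dilution series; GF-AFC added 30 min at 37C, fluorescence 405/540 nm; normalised to medium-only and DMSO wells, Hill fit.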
IP6K1 inh: inhibitors of human IP6K1 | IP6K1 kinase, ADP-Glo luminescence, 2 h; active compounds read low | activity change, % (series mostly up to about 58 µM) | 140,000 compounds, 0.81% hits | AID 1645851; in the data active means activity change below about -25%
Target sequence (Q92551 whole entry, looked up): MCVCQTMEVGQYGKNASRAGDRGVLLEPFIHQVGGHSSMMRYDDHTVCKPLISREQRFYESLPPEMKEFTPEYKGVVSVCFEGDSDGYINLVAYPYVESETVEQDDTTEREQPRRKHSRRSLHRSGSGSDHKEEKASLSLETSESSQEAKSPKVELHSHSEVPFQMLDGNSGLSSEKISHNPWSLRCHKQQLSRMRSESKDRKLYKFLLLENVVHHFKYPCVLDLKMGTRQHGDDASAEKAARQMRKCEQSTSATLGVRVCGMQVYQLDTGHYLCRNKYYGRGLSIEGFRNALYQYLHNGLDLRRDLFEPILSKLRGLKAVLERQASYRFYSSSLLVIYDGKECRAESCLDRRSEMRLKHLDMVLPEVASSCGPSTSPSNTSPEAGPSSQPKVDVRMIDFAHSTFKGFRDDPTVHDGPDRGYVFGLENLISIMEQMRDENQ
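ADP-Glo luminescence measures ADP made by human IP6K1 during a 2 h RT reaction with ATP/IP6 (mix at 1.3 mM/130 uM); top library doses 57.5 and 19.1 uM final.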
IP6K1 inh cnf: confirmation of human IP6K1 inhibitors | 1,200 compounds, 13% hits | recombinant IP6K1 kinase, ADP-Glo luminescence, 2 h | Potency, µM (top dose mostly 49 µM), most hits filed as inhibitors | shares compounds with IP6K1 inh; further: nearly all actives have a fitted effect of over 65% in size
A number is an active result; i = inactive; ? = inconclusive; nt = no result given; ! = not active in a repeat; [ ] = remark or other dose. Sampled rows, rich in hits. Any-hit rate of the full collection: about 1%. Unless noted, the call rests on the fitted dose curve; in most records, active means well fitted curve in the direction sought with a large enough effect; inconclusive means small, poorly fitted or top-dose-only effect, or another doubt; inactive means no such curve, though single readings can be large; an effect the other way counts as inactive or inconclusive.

SMILES	SNCA expr inhib	GPT2 inh	HEK293 viab	IP6K1 inh	IP6K1 inh cnf
COc1ccccc1Nc1ccnc(N2CCN(C(=O)Nc3ccc(Cl)cc3)CC2)n1	i	i	i	i	nt
CCCCCn1c(CCCNC(=O)c2ccc(Cl)cc2)nc2ccccc21	i	nt	i	-39	i
COc1ccc(-c2nc3cc(C)ccn3c2NC(=O)c2ccc(F)cc2)cc1	i	nt	?	-32	?
O=Cc1cccc(-c2cccc(C(F)(F)F)c2)c1	i	i	i	-36	?
NCC(O)(CS(=O)(=O)O)c1ccc(Cl)cc1 (centres undefined)	i	i	i	nt	nt
CC1=C[C@@H](CN(C)CCO)[C@H](C(C)C)C[C@H]1Cc1nnc(-c2ccc(C)cc2)o1	i	i	?	i	nt
COc1ccc(-c2noc([C@@H]3C[C@@H](O)CN3Cc3cccs3)n2)cc1	i	i	i	i	nt
Cc1ccc(CNc2oc(-c3ccc(COc4ccc(Cl)cc4)o3)nc2C#N)cc1	i	nt	i	-30	i
O=C(CC1CCCCC1)N1CCCC(c2noc(COc3ccccc3)n2)C1 (centres undefined)	i	i	i[12.5 µM]	i	nt
CC[C@H](C)[C@H](N)C(=O)N1CCC2(CCC(=O)N(Cc3ccccc3)C2)CC1	i	i[11.5 µM]	?	-39	i
CCc1nc2nc(C)cc(Nc3cc(C)ccc3C)n2n1	i	nt	i	i	nt
O=C(NCc1ccc(F)cc1)c1cc(-c2ccc(Cl)cc2Cl)c2nncn2n1	?	i	i[12.5 µM]	i	nt
O=C(COc1ccc(F)cc1)NCc1ccc2c(c1)CCN2C(=O)c1ccc(F)cc1	i	nt	i	i	nt
Cc1ccc(C(=O)Oc2cc(-c3ccc4c(c3)OCO4)cc(=O)c3c(C)oc(C)c23)cc1	?	nt	?	-54	?
CC(C)(C)c1nc2c3cc[nH]c(=O)c3c3cc(F)ccc3c2[nH]1	i	i	i	nt	i
COc1ccccc1N1CCN(C(=O)CCc2ccccc2C)CC1=O	i	i[11.5 µM]	i	-34	i
CCN1Cc2ccccc2N(C[C@@H](O)COCc2ccccc2)CCC1=O	nt	nt	nt	i	nt
Cc1nn2c(c1-c1ccnn1C(C)C)N(Cc1ccc(C(=O)O)s1)CCC2	?	i	?	i	nt
CC(C)c1nc2ccc(C(=O)NCCCN3CCN(c4ccc(F)cc4)CC3)cc2o1	i	nt	i	i	nt
CNC(=O)c1cc(-c2ccc(CO)cc2)cc2c1OCCN2Cc1cccnc1	i	i	i	-26	i
CCOC(=O)c1cnc2ccc(Cl)cc2c1Nc1ccc(N2CCOCC2)cc1	i	nt	i	-25	i
COc1ccc(-c2cc(C(=O)N3CCCC(C)C3)c3cnn(C)c3n2)cc1 (centres undefined)	nt	nt	nt	i	nt
COC(=O)[C@@H]1Cc2c([nH]c3ccccc23)[C@H]2C[C@@H](NCc3ccccc3)C[C@@H](c3ccccc3F)N21	?	i	i	i	nt
COc1ccccc1CNC(=O)c1cc2cccc3c2n1CC(C)S3 (centres undefined)	?	nt	i	-33	i
Cc1ccc(-c2cccc(CN3CCCC3C(=O)NC3CC3)c2)cc1Cl (centres undefined)	nt	nt	nt	i	nt
SMILES	SNCA expr inhib	GPT2 inh	HEK293 viab	IP6K1 inh	IP6K1 inh cnf
Cc1nn(-c2ccccc2)c2c1C(C)N(C1CCN(C(=O)c3ccc(Cl)nc3)CC1)C2=O (centres undefined)	nt	nt	nt	i	nt
CCOc1ccc(-n2cc(-c3ccccc3)c3c(NC4CCCCC4)ncnc32)cc1	i	nt	i	i	nt
Cc1ccc(-n2nc(CO)c(C(=O)NCCCc3ccccc3)n2)cc1	i	nt	i	i	nt
CCOC(=O)N1CCN(Cc2nc3cc(NC(=O)c4ccccc4Cl)ccc3n2C(C)C)CC1	i	nt	i	-25	i
COC[C@@H]1CN(C(=O)c2occc2C)C[C@H]1c1ccccn1	i	i	i	i	nt
CCOc1ccccc1NC(=O)Cn1nc2c3cc(F)ccc3n(Cc3cccc(C)c3)cc-2c1=O	i	nt	i	-34	i
Cc1cc(C)c2oc(-c3ccc(C)c(NC(=O)/C=C/c4ccco4)c3)nc2c1	i	nt	i	-36	?
COc1ccc(-c2nnc(C3CCN(C(=O)c4ccccc4F)CC3)o2)cc1	?	nt	?	-29	?
CCCNC(=O)CN1CCN(c2ncc(NC(=O)c3ccc(Cl)cc3)cc2C(=O)O)CC1	i	nt	i	i	nt
O=C(O)c1ccccc1Nc1cccc(C(F)(F)F)c1	i	i	i	-31	?
CCCCN(Cc1ccccc1)S(=O)(=O)c1cc(Br)cc2c1N(C(C)=O)CC2	i	nt	i	-27	i
O=C(NCc1cccc(C(F)(F)F)c1)C1CCCN(Cc2cccc(-c3cccs3)c2)C1 (centres undefined)	nt	nt	nt	i	nt
COc1ccc(CNC(=O)C2CCN(S(=O)(=O)c3ccc(C)cc3)CC2)cc1	i	nt	i	i	nt
CN(Cc1ccccc1)C(=O)c1cc(-c2ccc(C(F)(F)F)cc2)nc2c1cnn2C	nt	nt	nt	i	nt
COc1ccc(-c2ccc(C(=O)NC3CC(c4cc(=O)[nH]c(N)n4)C3)o2)cc1 (centres undefined)	i	i	i	-30	?
CCn1c2ccccc2c2cc(CN3CCN(Cc4ccc(OC)c(OC)c4)CC3)ccc21	i	nt	i	i	nt
COc1ccc(S(=O)(=O)NC[C@@H]2C=C(C)[C@H](CC(=O)N(C)Cc3cccnc3)C[C@H]2C(C)C)cc1	i	i	i	i	nt
O=C(NC1CCN(c2ccnc3ccnn23)C1)c1ccc(Cl)cc1 (centres undefined)	i	i	i	i	nt
COc1cccc(-c2ccc(CN3CCCC(N[S+](C)(=O)[O-])C3)cc2)c1 (centres undefined)	i	?	i	i	nt
CCc1ccc(-n2c(=O)c3c4c(sc3n(Cc3ccc(F)cc3)c2=O)CCCC4)cc1	i	nt	i	-28	i
COc1ccc(OCC2CC3(CCCCC3)CN2S(=O)(=O)c2c(C)noc2C)cc1 (centres undefined)	i	i	i	i	nt
Cc1ccccc1CNC(=O)c1cc2cccc3c2n1CC(C)S3 (centres undefined)	i	nt	i	i	nt
Cc1nn(-c2ccccc2)c(C)c1[C@@H]1C=C[C@@H](NC(=O)c2ccco2)C1	i	i	?	i	nt
CC(C)c1ccc(CN2CC[C@@H]3OCC(=O)N(Cc4ccccc4)[C@H]3CC2)cc1	?	i	?	i	nt
Cc1nnsc1C(=O)Oc1ccc(Cl)cc1	i	nt	i	-26	i
SMILES	SNCA expr inhib	GPT2 inh	HEK293 viab	IP6K1 inh	IP6K1 inh cnf
CCC(=O)c1cc2c(cc1NC(=O)c1ccccc1F)OCCO2	i	nt	i	i	nt
CCN(CC)C(=S)SSC(=S)N(CC)CC	?	11µM!	?	-56!	8.9µM
CCCCOC(=O)N1C[C@@H](CO)[C@@H]2Oc3c(C)cccc3[C@@H]21	nt	nt	nt	i	nt
CC(C)(C)c1ccc(CSC2=Nc3ccccc3C3=NC(CC(=O)NCc4cccs4)C(=O)N23)cc1 (centres undefined)	i	nt	i	-26	i
CCCCN(Cc1ccccc1)S(=O)(=O)c1cc(Br)cc2c1N(C(=O)C1CC1)CC2	i	nt	i	i	nt
c1ccc(-c2cc3c(cn2)NCCN(Cc2ccsc2)C3)cc1	i	i	i	-25	i
Cc1nnsc1C(=O)Oc1ccc(C#N)cc1	i	nt	i	i	nt

Bioassay records from PubChem.
